Where “and” joins values, the source holds several entries; their conditions need not be identical. Identical values can stand only once. Inconclusive results are not listed. Calls of active or inactive are those of the source. Calls come from the whole dose curve; as a rule, active = well fitted inhibition curve with a large enough effect; inconclusive = small, poorly fitted or top-dose-only effect; inactive = flat fitted curve, though single readings scatter.
How the values were obtained:
[1] = qHTS profiling for inhibitors of Plasmodium falciparum proliferation (AID 504749); note: nearly all actives have a fitted effect of over 60% in size;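 for activity, negative = inhibition: 0% = DMSO vehicle and full inhibition = artemisinin control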; settings: P. falciparum in erythrocytes, SYBR Green DNA, 72 h
Summary of the method: (§1)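 SYBR Green fluorescence (ex 485 nm, em 535 nm) reports parasite DNA after 72 h compound exposure of infected red cells at 0.3% parasitemia, 2.5% hematocrit; signal normalized to 0.29 uM artemisinin and vehicle wells.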

3D7 = assay: as above; settings: P. falciparum in erythrocytes, SYBR Green DNA, 72 h; series mostly up to 28.7 µM
Summary of the method: as §1

7G8 = assay: as above; settings: P. falciparum in erythrocytes, SYBR Green DNA, 72 h; series mostly up to 28.7 µM
Summary of the method: as §1

AA1029 = assay: as above; settings: P. falciparum in erythrocytes, SYBR Green DNA, 72 h; series mostly up to 28.7 µM
Summary of the method: as §1

AS120 = assay: as above; settings: P. falciparum in erythrocytes, SYBR Green DNA, 72 h; series mostly up to 28.7 µM
Summary of the method: as §1

ATS189 = assay: as above; settings: P. falciparum in erythrocytes, SYBR Green DNA, 72 h; series mostly up to 28.7 µM
Summary of the method: as §1

[2] = at 28.7 µM (top of the series), parasite line A
[3] = at 28.7 µM (top of the series), parasite line B
[4] = at 12.8 µM (top of the series), parasite line A
[5] = at 12.8 µM (top of the series), parasite line B
Potency is the fitted concentration of half-maximal effect.

CCCCC(CC)COC(=O)c1ccccc1O (stereo not drawn)
inactive: activity, negative = inhibition [1, 2] 5.45% | activity, negative = inhibition [1, 3] -0.719% | Potency (3D7) | Potency (7G8) | Potency (AA1029) | Potency (AS120) | Potency (ATS189)

O=C(Oc1ccccc1C(=O)O)c1ccccc1O
inactive: activity, negative = inhibition [1, 2] 0.597% | activity, negative = inhibition [1, 3] 10.5% | Potency (3D7) | Potency (7G8) | Potency (AA1029) | Potency (AS120) | Potency (ATS189)

CC1(C)OC(=O)NC1=O
inactive: activity, negative = inhibition [1, 2] 17.2% | activity, negative = inhibition [1, 3] 21.8% | Potency (3D7) | Potency (7G8) | Potency (AA1029) | Potency (AS120) | Potency (ATS189)

CCCCCCCCCCCCOS(=O)(=O)O
inactive: activity, negative = inhibition [1, 2] 2.98% | activity, negative = inhibition [1, 3] -1.46% | Potency (3D7) | Potency (7G8) | Potency (AA1029) | Potency (AS120) | Potency (ATS189)

COc1ccccc1O
inactive: activity, negative = inhibition [1, 2] 6.24% | activity, negative = inhibition [1, 3] 17.1% | Potency (3D7) | Potency (7G8) | Potency (AA1029) | Potency (AS120) | Potency (ATS189)

CC1(C)[C@@H]2CC[C@@]1(C)C(=O)C2
inactive: activity, negative = inhibition [1, 2] 5.82% | activity, negative = inhibition [1, 3] 6.35% | Potency (3D7) | Potency (7G8) | Potency (AA1029) | Potency (AS120) | Potency (ATS189)

Nc1ccc(S(=O)(=O)NC(=O)c2ccccc2)cc1
inactive: activity, negative = inhibition [1, 4] 10.4% | activity, negative = inhibition [1, 5] 13.1% | Potency (3D7) | Potency (7G8) | Potency (AA1029) | Potency (AS120) | Potency (ATS189)

NS(=O)(=O)c1cc2c(cc1Cl)NC(CSCc1ccccc1)=NS2(=O)=O
inactive: activity, negative = inhibition [1, 4] 2.74% | activity, negative = inhibition [1, 5] 12.8% | Potency (3D7) | Potency (7G8) | Potency (AA1029) | Potency (AS120) | Potency (ATS189)

NC(=O)NC(=O)Cc1ccccc1
inactive: activity, negative = inhibition [1, 2] 2.68% | activity, negative = inhibition [1, 3] -4.74% | Potency (3D7) | Potency (7G8) | Potency (AA1029) | Potency (AS120) | Potency (ATS189)

O=c1cc[nH]c(=O)[nH]1
inactive: activity, negative = inhibition [1, 2] 9.07% | activity, negative = inhibition [1, 3] 2.41% | Potency (3D7) | Potency (7G8) | Potency (AA1029) | Potency (AS120) | Potency (ATS189)

O=C(O)CN1C(=O)c2cccc3cccc(c23)C1=O
inactive: activity, negative = inhibition [1, 2] -2.87% | activity, negative = inhibition [1, 3] 1.81% | Potency (3D7) | Potency (7G8) | Potency (AA1029) | Potency (AS120) | Potency (ATS189)

N[C@@H](CSCCCO)C(=O)O
inactive: activity, negative = inhibition [1, 2] -6.32% | activity, negative = inhibition [1, 3] -2.52% | Potency (3D7) | Potency (7G8) | Potency (AA1029) | Potency (AS120) | Potency (ATS189)

Cc1cccc(C)c1NC(=O)CN(CC(=O)O)CC(=O)O
inactive: activity, negative = inhibition [1, 2] 13.4% | activity, negative = inhibition [1, 3] 2.17% | Potency (3D7) | Potency (7G8) | Potency (AA1029) | Potency (AS120) | Potency (ATS189)

CC(=O)Nc1ccc(/C=N/NC(N)=S)cc1
inactive: activity, negative = inhibition [1, 2] 9.12% and 9.39% | activity, negative = inhibition [1, 3] 6.45% and 8.83% | Potency (3D7) | Potency (7G8) | Potency (AA1029) | Potency (AS120) | Potency (ATS189)

O=S(=O)(O)NC1CCCCC1
inactive: activity, negative = inhibition [1, 2] 2.07% | activity, negative = inhibition [1, 3] 5.79% | Potency (3D7) | Potency (7G8) | Potency (AA1029) | Potency (AS120) | Potency (ATS189)

Oc1cn2c(n1)Nc1ccc(Cl)c(Cl)c1C2
inactive: activity, negative = inhibition [1, 2] 7.35% | activity, negative = inhibition [1, 3] -8.41% | Potency (3D7) | Potency (7G8) | Potency (AA1029) | Potency (AS120) | Potency (ATS189)

CC(=O)CCC(=O)O
inactive: activity, negative = inhibition [1, 2] 10.3% | activity, negative = inhibition [1, 3] -7.9% | Potency (3D7) | Potency (7G8) | Potency (AA1029) | Potency (AS120) | Potency (ATS189)

O=Cc1ccccc1C=O
inactive: activity, negative = inhibition [1, 2] -1.21% | activity, negative = inhibition [1, 3] 5.64% | Potency (3D7) | Potency (7G8) | Potency (AA1029) | Potency (AS120) | Potency (ATS189)

O=C(O)c1ccccc1-c1ccc(C(F)(F)F)cc1
inactive: activity, negative = inhibition [1, 2] 11.3% | activity, negative = inhibition [1, 3] 19.8% | Potency (3D7) | Potency (7G8) | Potency (AA1029) | Potency (AS120) | Potency (ATS189)

NC(CSCC(=O)O)C(=O)O (stereo not drawn)
inactive: activity, negative = inhibition [1, 2] -7.77% | activity, negative = inhibition [1, 3] -0.351% | Potency (3D7) | Potency (7G8) | Potency (AA1029) | Potency (AS120) | Potency (ATS189)

CCC(=O)Nc1ccc(O)cc1
inactive: activity, negative = inhibition [1, 2] 11.9% | activity, negative = inhibition [1, 3] -3.83% | Potency (3D7) | Potency (7G8) | Potency (AA1029) | Potency (AS120) | Potency (ATS189)

CC(CN1c2ccccc2Sc2ccccc21)N(C)C (stereo not drawn)
inactive: activity, negative = inhibition [1, 2] 8.14% | activity, negative = inhibition [1, 3] -0.843% | Potency (3D7) | Potency (ATS189)
active: Potency (7G8) 8.91 µM

Nc1ccc(S(=O)(=O)Nc2ccc(Cl)nn2)cc1
inactive: Potency (3D7) | Potency (7G8)

O=S(=O)(O)c1cc(I)c(O)c2ncccc12
inactive: activity, negative = inhibition [1, 2] 12% | activity, negative = inhibition [1, 3] -2.06% | Potency (3D7) | Potency (AA1029) | Potency (AS120) | Potency (ATS189)

CCCOC(=O)c1ccccc1
inactive: activity, negative = inhibition [1, 2] -2.05% | activity, negative = inhibition [1, 3] 2.76% | Potency (3D7) | Potency (7G8) | Potency (AA1029) | Potency (AS120) | Potency (ATS189)

CC(C)(C)NCC(O)COc1ccc(NC(=O)NC2CCCCC2)cc1 (stereo not drawn)
inactive: activity, negative = inhibition [1, 3] 2.44% | Potency (3D7) | Potency (AA1029) | Potency (AS120) | Potency (ATS189)

O=C1NS(=O)(=O)c2ccccc21
inactive: activity, negative = inhibition [1, 2] 2.53% | Potency (3D7) | Potency (7G8) | Potency (AA1029) | Potency (AS120) | Potency (ATS189)

Source: PubChem BioAssay (NCATS)
